According to PubChem BioAssay (NCATS):
Inconclusive results are not listed. The source made the active and inactive calls. Unless noted, the call rests on the fitted dose curve; in most records, active means well fitted curve in the direction sought with a large enough effect; inconclusive means small, poorly fitted or top-dose-only effect, or another doubt; inactive means no such curve, though single readings can be large; an effect the other way counts as inactive or inconclusive.

How the values were obtained:
[1] = qHTS for differential inhibitors of proliferation of Plasmodium falciparum line D10 (AID 1877);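 further: parasites grown with compound for 72 h before DNA staining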
[2] = qHTS for differential inhibitors of proliferation of Plasmodium falciparum line Dd2 (AID 1882); conditions: Potency: Plasmodium falciparum Dd2 proliferation inhibition; further: nearly all actives have a fitted effect of over 65% in size; further: potency means the concentration at half of the fitted maximal effect
How it was run: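 SYBR Green DNA fluorescence (ex 485, em 535 nm) after overnight lysis quantifies parasite growth; compound exposure lasted 72 h at 37 C on infected red cells at 2.5% hematocrit, 0.3% parasitemia (final). Artemisinin 0.29 uM and vehicle wells define normalization.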

[3] = qHTS for differential inhibitors of proliferation of Plasmodium falciparum line W2 (AID 1883); conditions: Potency: Plasmodium falciparum W2 proliferation inhibition;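 further: parasites grown with compound for 72 h before lysis and staining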; further: potency means the concentration at half of the fitted maximal effect
[4] = qHTS for differential inhibitors of proliferation of Plasmodium falciparum line HB3 (AID 1886); conditions: Potency: Plasmodium falciparum HB3 proliferation inhibition;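 further: parasites grown with compound for 72 h before SYBR Green readout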
[5] = qHTS Assay for Modulators of Human Peripheral Myelin Protein 22 (PMP22) Expression/Activity (AID 1967; active means well fitted curve in the direction sought with a large enough effect in the signal ratio; the % refers to the signal ratio)
How it was run: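 Engineered MSC80 cells, Pmp22-promoter green and EF-alpha red luciferase reporters; 24h compound treatment at 37 °C. Concentration-response fits on green, red and ratio signals, each overlap-corrected, with %Activity normalized to untreated wells.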

[6] = biological target: Ferritin light chain (Equus caballus) (UniProt P02791); assay: qHTS Validation Assay for Identification of Novel General Anesthetics (AID 2323); further: series mostly up to about 77 µM
Sequence of Ferritin light chain (Equus caballus) (P02791 2-175 limits assumed): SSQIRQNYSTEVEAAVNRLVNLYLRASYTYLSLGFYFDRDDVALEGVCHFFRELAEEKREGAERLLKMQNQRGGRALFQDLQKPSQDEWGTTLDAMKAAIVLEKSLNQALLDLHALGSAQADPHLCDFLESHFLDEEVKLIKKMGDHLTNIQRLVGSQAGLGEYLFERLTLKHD
How it was run: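 Normalized fluorescence response, scaled between free 1-AMA and 1-AMA/apoferritin complex, fitted to a four-parameter Hill equation for concentration-effect values. Binding mix: 10 uM horse-spleen apoferritin, 50% saturated 1-AMA in PBS; read 380/535 nm after 10 min.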

[7] = biological target: ATP-dependent DNA helicase Q1 (Homo sapiens) (UniProt P46063); assay: qHTS Validation Assay for Inhibitors of RecQ-Like Dna Helicase 1 (RECQ1) (AID 2353); further: potency means the concentration at half of the fitted maximal effect
Sequence of ATP-dependent DNA helicase Q1 (Homo sapiens) (P46063 whole entry, looked up): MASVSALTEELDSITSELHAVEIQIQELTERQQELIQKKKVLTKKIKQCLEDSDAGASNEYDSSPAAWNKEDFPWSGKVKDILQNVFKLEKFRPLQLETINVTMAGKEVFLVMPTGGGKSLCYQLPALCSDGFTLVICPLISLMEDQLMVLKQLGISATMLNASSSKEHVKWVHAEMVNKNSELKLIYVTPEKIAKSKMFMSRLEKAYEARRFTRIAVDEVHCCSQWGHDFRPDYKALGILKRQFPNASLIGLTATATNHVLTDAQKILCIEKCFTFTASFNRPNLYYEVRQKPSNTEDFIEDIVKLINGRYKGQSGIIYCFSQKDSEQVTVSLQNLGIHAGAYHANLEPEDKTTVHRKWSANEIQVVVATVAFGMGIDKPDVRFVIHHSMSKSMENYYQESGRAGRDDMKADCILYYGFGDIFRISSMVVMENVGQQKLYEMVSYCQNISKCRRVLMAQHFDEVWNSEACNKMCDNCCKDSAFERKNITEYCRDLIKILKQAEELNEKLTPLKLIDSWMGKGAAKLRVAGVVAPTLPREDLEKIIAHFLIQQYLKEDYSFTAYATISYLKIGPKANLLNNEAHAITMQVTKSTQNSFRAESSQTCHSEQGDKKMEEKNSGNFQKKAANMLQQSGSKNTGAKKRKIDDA
How it was run: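 RECQ1T1 50 nM; forked duplex (20 bp + 30-nt ss tails) 200 nM, ATP 2 mM final; pH 8.0, 2 mM MgCl2, 2.5 ug/ml poly(dI-dC); 15 min compound preincubation; discontinuous kinetic read over 2 h at RT.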

[8] = biological target: RecQ-like DNA helicase BLM (Homo sapiens) (UniProt P54132); assay: qHTS Validation Assay for Inhibitors of Bloom's syndrome helicase (BLM) (AID 2364)
Sequence of RecQ-like DNA helicase BLM (Homo sapiens) (P54132 whole entry, looked up): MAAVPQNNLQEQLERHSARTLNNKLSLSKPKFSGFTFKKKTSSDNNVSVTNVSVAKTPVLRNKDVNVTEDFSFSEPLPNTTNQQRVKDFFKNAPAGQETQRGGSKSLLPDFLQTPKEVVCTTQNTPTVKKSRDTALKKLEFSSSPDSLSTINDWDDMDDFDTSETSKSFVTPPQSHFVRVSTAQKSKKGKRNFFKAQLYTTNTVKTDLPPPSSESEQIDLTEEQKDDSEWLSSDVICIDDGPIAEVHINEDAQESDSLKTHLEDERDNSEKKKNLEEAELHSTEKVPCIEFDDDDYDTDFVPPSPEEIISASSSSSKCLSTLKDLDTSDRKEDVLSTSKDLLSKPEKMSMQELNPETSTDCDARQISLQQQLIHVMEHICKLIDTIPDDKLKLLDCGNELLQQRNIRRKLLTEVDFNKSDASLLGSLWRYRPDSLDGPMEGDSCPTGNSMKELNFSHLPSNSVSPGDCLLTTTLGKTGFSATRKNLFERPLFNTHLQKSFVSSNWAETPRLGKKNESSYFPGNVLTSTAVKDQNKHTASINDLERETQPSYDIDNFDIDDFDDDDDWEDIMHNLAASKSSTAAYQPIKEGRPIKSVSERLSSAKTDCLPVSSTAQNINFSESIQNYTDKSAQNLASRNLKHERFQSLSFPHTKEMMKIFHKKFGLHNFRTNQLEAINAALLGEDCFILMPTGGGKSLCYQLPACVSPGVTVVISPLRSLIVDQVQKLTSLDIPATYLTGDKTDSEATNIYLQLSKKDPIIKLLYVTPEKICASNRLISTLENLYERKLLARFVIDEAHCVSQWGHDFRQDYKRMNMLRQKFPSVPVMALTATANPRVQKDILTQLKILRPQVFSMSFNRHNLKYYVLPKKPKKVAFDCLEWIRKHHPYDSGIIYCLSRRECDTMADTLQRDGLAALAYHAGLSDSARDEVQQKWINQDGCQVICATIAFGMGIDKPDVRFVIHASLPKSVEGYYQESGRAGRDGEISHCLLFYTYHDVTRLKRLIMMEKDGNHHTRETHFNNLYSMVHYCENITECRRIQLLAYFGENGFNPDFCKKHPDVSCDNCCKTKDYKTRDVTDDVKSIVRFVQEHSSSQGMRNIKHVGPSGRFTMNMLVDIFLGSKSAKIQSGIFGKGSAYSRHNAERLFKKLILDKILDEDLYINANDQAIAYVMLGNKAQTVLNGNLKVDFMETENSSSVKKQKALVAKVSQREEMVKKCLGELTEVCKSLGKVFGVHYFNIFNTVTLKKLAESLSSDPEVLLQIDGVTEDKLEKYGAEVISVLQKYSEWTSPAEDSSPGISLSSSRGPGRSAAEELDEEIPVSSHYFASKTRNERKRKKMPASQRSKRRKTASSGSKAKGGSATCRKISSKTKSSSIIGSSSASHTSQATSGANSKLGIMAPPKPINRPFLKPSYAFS
How it was run: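 Forked 20-bp duplex substrate (200 nM, TAMRA/BHQ-2) plus 2 mM ATP added after 15 min compound preincubation with 50 nM enzyme, pH 8.0, poly(dI-dC) 2.5 ug/ml. Strand separation followed by fluorescence (525/598 nm) over 2 h, normalized to enzyme-free and DMSO controls.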

[9] = Cytometric Cell-Based qHTS for Inhibitors of the mTORC1 Signaling Pathway in MEF (Tsc2-/-, p53-/-) Cells (AID 2660);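 further: Tsc2 and p53 null MEFs carrying empty vector with compound for 24 h; percent of cells above a phospho-rpS6 to PI ratio cutoff in each well; series mostly up to about 38 µM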
How it was run: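 Cells are plated, treated with compound for 24 hrs at 37 degree Celsius, then fixed, blocked and immunostained for phospho-rpS6 Ser235/236. Propidium iodide counterstain follows. Per-well % positive cells is derived from the PI-normalized phospho-S6 signal.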

[10] = High Content Imaging Cell-Based qHTS for Inhibitors of the mTORC1 Signaling Pathway in MEF (Tsc2-/-, p53-/-) Cells (AID 2666);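 further: percent of cells scored positive for phospho-rpS6 Ser235/236 immunostaining by imaging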
How it was run: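 Tsc2-/-, p53-/- MEFs (empty-vector stable) grown in DMEM + 10% FBS were exposed to compounds for 24 hrs at 37 degree Celsius, fixed, and stained with Alexa-488 anti-phospho-rpS6 Ser235/236 plus Hoechst. Imaging gave the percentage of positive cells per well.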

[11] = High Content Imaging Cell-Based qHTS for Inhibitors of the mTORC1 Signaling Pathway in MEF Cells (AID 2667);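 further: Tsc2-/- p53-/- MEFs stably re-expressing wild-type Tsc2 exposed 24 h; series mostly up to about 38 µM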
How it was run: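 Tsc2-/-, p53-/- MEFs stably re-expressing WT Tsc2, grown in DMEM + 10% FBS, were treated with compounds for 24 hrs at 37 degree Celsius, fixed, and stained with Alexa-488 phospho-rpS6 Ser235/236 antibody plus Hoechst; results given as % positive cells.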

[12] = Cytometry Cell-Based qHTS for Inhibitors of the mTORC1 Signaling Pathway in MEF cells (AID 2668);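 further: Tsc2-/- p53-/- mouse embryonic fibroblasts stably re-expressing wild-type Tsc2; percent cells positive for phospho-rpS6 Ser235/236 relative to propidium iodide stain; series mostly up to about 38 µM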
How it was run: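 In MEFs grown in DMEM + 10% FBS, a 24 hrs compound exposure preceded imaging of phospho-rpS6 Ser235/236 by laser-scanning cytometry.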

[13] = Validation screen for small molecules that induce DNA re-replication in MCF 10A normal breast cells (AID 463097); further: nearly all actives have a fitted effect of over 60% in size
How it was run: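 Following 48 hr compound incubation (37 C, 5% CO2), MCF 10A cells receive Hoechst for 40 min at 37 C. Nuclei are then scanned (excitation 405 nm, emission 500-530 nm) for total fluorescence intensity.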

[14] = biological target: DNA polymerase III PolC-type (Bacillus subtilis (strain 168)) (UniProt P13267); assay: qHTS Validation Assay for the Inhibitors of DNA Replication in Gram-Positive Bacteria (AID 485295);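 further: reconstituted holoenzyme with PolC plus beta clamp SSB and primase; PicoGreen fluorescence of double-stranded DNA made on primed circular M13 template; series mostly up to about 57 µM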
Sequence of DNA polymerase III PolC-type (Bacillus subtilis (strain 168)) (P13267 whole entry, looked up): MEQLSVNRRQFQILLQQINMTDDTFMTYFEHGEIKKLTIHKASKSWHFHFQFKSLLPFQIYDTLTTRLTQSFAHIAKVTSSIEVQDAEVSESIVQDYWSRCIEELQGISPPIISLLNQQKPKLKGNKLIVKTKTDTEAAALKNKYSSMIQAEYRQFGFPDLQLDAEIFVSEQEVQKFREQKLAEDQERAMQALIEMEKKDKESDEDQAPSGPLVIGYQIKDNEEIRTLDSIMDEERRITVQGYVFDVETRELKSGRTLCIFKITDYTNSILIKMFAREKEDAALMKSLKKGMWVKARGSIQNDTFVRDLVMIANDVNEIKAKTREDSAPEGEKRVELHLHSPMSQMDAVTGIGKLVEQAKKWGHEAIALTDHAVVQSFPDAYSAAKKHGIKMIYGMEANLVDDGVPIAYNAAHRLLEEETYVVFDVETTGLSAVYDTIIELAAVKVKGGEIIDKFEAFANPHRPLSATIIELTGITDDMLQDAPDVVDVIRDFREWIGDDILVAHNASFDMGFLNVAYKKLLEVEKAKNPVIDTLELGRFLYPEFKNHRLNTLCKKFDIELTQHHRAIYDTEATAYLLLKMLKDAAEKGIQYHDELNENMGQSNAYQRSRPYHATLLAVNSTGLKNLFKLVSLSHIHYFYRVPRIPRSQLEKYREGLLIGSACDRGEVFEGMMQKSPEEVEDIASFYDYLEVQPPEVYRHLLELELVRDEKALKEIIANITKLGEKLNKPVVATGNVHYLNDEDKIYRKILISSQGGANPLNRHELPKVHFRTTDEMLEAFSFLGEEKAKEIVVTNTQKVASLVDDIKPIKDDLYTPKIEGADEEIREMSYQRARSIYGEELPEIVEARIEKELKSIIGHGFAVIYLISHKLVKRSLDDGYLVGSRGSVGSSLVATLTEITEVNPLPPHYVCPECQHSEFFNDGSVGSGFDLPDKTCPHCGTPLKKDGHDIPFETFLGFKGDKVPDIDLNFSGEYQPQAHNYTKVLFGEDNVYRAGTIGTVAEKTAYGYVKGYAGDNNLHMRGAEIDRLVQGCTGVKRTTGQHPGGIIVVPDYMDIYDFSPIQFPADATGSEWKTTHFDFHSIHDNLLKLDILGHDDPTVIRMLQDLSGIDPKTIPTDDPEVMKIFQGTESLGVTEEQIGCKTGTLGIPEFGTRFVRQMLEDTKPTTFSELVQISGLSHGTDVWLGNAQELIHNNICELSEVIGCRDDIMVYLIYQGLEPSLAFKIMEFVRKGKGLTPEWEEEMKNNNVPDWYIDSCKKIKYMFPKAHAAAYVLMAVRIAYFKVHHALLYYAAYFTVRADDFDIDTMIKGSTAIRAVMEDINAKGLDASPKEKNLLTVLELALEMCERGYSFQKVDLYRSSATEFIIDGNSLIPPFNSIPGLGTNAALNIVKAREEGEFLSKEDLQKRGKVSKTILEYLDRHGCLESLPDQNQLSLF
How it was run: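 Inhibition of DNA synthesis by the reconstituted PolC holoenzyme, monitored through PicoGreen staining of dsDNA formed from ssM13Gori, dNTPs and NTPs, with compound preincubation and room-temperature reaction.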

[15] = biological target: Tumor susceptibility gene 101 protein (Homo sapiens) (UniProt Q99816); assay: qHTS Validation Assay for Iinhibitors of HIV-1 Budding by Blocking the Interaction of PTAP/TSG101 (AID 485342; calls by dose curve)
Sequence of Tumor susceptibility gene 101 protein (Homo sapiens) (Q99816 whole entry, looked up, the tested form may be a part): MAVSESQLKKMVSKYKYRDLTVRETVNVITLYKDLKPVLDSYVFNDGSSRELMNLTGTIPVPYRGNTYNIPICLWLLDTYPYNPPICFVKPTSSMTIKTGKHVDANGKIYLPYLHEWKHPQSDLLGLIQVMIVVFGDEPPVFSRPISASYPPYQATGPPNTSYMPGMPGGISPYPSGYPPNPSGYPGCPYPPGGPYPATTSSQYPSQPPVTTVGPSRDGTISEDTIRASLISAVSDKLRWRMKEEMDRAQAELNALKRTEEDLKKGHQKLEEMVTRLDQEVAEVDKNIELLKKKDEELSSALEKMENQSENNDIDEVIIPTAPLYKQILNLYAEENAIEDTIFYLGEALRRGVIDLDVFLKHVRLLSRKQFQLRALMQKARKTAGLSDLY
How it was run: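 Compound wells held the Tsg101 binding domain (10 uM) and a FITC-conjugated PTAP peptide (50 nM) in buffer at pH 7.5 containing 0.15 M NaCl and 0.01% Tween 20; polarization was recorded after 20 min, r.t.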

[16] = qHTS Validation Assay to Find Inhibitors of Chronic Active B-Cell Receptor Signaling (AID 485345; active means well fitted curve in the direction sought with a large enough effect in the main read-out, with a control signal flat, not every such curve was filed as active)
How it was run: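 Read-out: ratio of filter-corrected green (IkappaBalpha fusion) to red (native) luciferase signal in doxycycline-induced TMD8 cells after 4 h at 37C. Titration spanned 46 uM–3 nM; Data were normalised to basal cells and 10 uM MG-132 wells.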

[17] = biological target: Ubiquitin carboxyl-terminal hydrolase 2 (Homo sapiens) (UniProt O75604); assay: qHTS Validation Assay for Inhibitors of Ubiquitin-specific Protease USP2a Using CHOP2 as the Reporter (AID 463106)
Sequence of Ubiquitin carboxyl-terminal hydrolase 2 (Homo sapiens) (O75604 whole entry, looked up): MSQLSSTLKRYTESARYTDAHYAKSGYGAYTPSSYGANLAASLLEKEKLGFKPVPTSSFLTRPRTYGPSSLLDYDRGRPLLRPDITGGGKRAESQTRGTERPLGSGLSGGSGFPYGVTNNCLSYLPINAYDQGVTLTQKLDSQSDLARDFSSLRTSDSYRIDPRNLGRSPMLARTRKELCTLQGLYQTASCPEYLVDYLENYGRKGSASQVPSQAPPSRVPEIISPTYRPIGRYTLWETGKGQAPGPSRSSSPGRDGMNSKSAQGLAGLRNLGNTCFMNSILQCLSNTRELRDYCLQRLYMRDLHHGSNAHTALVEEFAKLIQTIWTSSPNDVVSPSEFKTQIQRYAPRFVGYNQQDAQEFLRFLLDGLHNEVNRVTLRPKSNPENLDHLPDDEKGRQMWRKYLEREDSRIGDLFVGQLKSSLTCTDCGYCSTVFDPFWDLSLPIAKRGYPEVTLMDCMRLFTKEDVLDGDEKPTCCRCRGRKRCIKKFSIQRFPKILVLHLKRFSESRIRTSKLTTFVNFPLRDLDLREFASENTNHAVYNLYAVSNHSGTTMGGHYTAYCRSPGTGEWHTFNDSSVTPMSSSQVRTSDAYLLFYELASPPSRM
How it was run: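 Readout was coupled fluorescence (Ex 485/Em 531 nm), read 60 min after adding 25 nM final Ub-CHOP2 and 25 nM reporter substrate. Beforehand, 10 nM final USP2 core had 30 min at RT with compound in pH 8.0 buffer. Curves were fitted after normalization to NEM and flagged for artifacts using time-zero reads.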

Measured: Potency

COc1cc(CC(=O)O)ccc1O
not listed: [17]
inactive: all other assays above

Cc1cccc(C)c1OCC(N)C(C)C (centres undefined)
active: [2] 4.47 µM | [3] 0.708 µM
not listed: [8] | [14] | [16]
inactive: all other assays above

CC(C)(C)NCC(O)COc1cccc2[nH]c(=O)[nH]c12 (centres undefined)
inactive: all assays above

COc1ccc(-c2ccc(N)[n+](CCCC(=O)O)n2)cc1
not listed: [16] | [17]
inactive: all other assays above

[Li+]
not listed: [14]
inactive: all other assays above

Cc1nc(N=Nc2ccc(S(=O)(=O)O)cc2S(=O)(=O)O)c(COP(=O)(O)O)c(C=O)c1O
inactive: all assays above

CSC(N)=NCCC[C@H](N)C(=O)O
not listed: [14]
inactive: all other assays above

CC(N)(Cc1ccc(O)cc1)C(=O)O (centres undefined)
active: [7] 11.2 µM
not listed: [16]
inactive: all other assays above

NC/C=C\C(=O)O
not listed: [8]
inactive: all other assays above

NC(C(=O)N[C@@H]1C(=O)N2C(C(=O)O)=C(Cl)CS[C@H]12)c1ccccc1 (some centres undefined)
not listed: [8] | [15]
inactive: all other assays above

NCCC1CCCC(CCN)N1 (centres undefined)
inactive: all assays above

COc1cc(C(O)C(=O)O)ccc1O (centres undefined)
not listed: [8] | [14] | [15]
inactive: all other assays above

CC(=O)C(C)=O
not listed: [16]
inactive: all other assays above

O=C(O)C1=CCCNC1
not listed: [8] | [16]
inactive: all other assays above

NCCCCN
not listed: [15] | [17]
inactive: all other assays above

CC(C)NCC(O)COc1ccc(CC(N)=O)cc1 (centres undefined)
not listed: [9]
inactive: all other assays above

N[C@@H](CCCC(=O)O)C(=O)O
not listed: [8]
inactive: all other assays above

NC1CONC1=O (centres undefined)
not listed: [8] | [16]
inactive: all other assays above

O=C(O)CCC(=O)N1CCCC1C(=O)O (centres undefined)
not listed: [8]
inactive: all other assays above

O=C(O)C1=CCNCC1
not listed: [8] | [15]
inactive: all other assays above

Cn1ccnc1
inactive: all assays above

COc1cc(C(O)CO)ccc1O (centres undefined)
inactive: all assays above

NC1(C(=O)O)CCc2cc(C(=O)O)ccc21 (centres undefined)
not listed: [8]
inactive: all other assays above

C[C@@H](NCCc1ccc(O)cc1)[C@@H](O)c1ccc(O)cc1
not listed: [12]
inactive: all other assays above

CNc1ncnc2c1ncn2[C@H]1C[C@H](OP(=O)(O)O)[C@@H](COP(=O)(O)O)O1
not listed: [8] | [16]
inactive: all other assays above

O=C(O)c1cc(=O)cc(C(=O)O)[nH]1
not listed: [8]
inactive: all other assays above

N[C@@H](Cc1ccc(O)c(I)c1)C(=O)O
not listed: [8] | [14]
inactive: all other assays above

C#CCn1c(=O)c2c(ncn2C)n(C)c1=O
not listed: [8] | [16]
inactive: all other assays above

CC[N+](CC)(CC)CC(=O)Nc1c(C)cccc1C
not listed: [8]
inactive: all other assays above

Cc1ccc([N+](=O)[O-])cc1S(=O)(=O)N(C)C
not listed: [16]
inactive: all other assays above

O=C(O)c1cccnc1C(=O)O
not listed: [8] | [16] | [17]
inactive: all other assays above

CC(N)(C(=O)O)c1ccc(C(=O)O)cc1 (centres undefined)
not listed: [8]
inactive: all other assays above

NC(Cc1cccc(-c2ccccc2CP(=O)(O)O)c1)C(=O)O (centres undefined)
inactive: all assays above

CCCc1c(OCCCOc2ccc(OCC(=O)O)cc2)ccc(C(C)=O)c1O
not listed: [8] | [14]
inactive: all other assays above
